{"source": "ChEMBL document CHEMBL3988442", "about": "“University of Dundee, Small-Polar-MMV Screening Library” (2021)", "note": "Among all 48,000 compounds or so, about 13,000 (27%) showed an effect of 50% or more. The list shows a part of the results."}
{"test_system": "Wolbachia pipientis", "experiment": "Anti-Wolbachia Cell-Based Screen", "assay_type": "functional", "set-up": "scale not given: in the data most compounds retested in dose-response had high values", "conditions": "5 µM", "units": {"Percent Effect": "%"}}
{"smiles": "O=C1CC(c2cccc(O)c2)c2sc(C(=O)O)c(-c3ccccc3)c2N1", "note": "(centres undefined)", "Percent Effect": 10.05}
{"smiles": "CC(C)CCN1CCc2nc(N3CCOCC3)nc(NC(C)C)c2C1", "Percent Effect": 0.8088}
{"smiles": "CN(Cc1ccco1)C1CCC12CCN(C(=O)c1ccnnc1)CC2.O=C(O)C(F)(F)F", "note": "(centres undefined)", "Percent Effect": -20.01}
{"smiles": "CC(C)OCc1ncn2c1CN(Cc1ccoc1)CCC2.O=C(O)C(F)(F)F", "Percent Effect": -8.556}
{"smiles": "CN(Cc1ccccn1)C(C(=O)O)c1ccc2c(c1)OCO2", "note": "(centres undefined)", "Percent Effect": 99.57}
{"smiles": "O=C(O)C(F)(F)F.O=C1[C@@H]2CCN(Cc3ccoc3)C[C@@H]2OCCN1Cc1cccc(F)c1", "Percent Effect": 7.665}
{"smiles": "CCc1n[nH]c(SCC(=O)N2C[C@@H]3CC[C@H](C2)N(CC=C(C)C)C3)n1", "Percent Effect": 12.53}
{"smiles": "CN(CCc1ccccn1)[C@@H]1CCN(c2cc(C(N)=O)ccn2)C[C@H]1O", "Percent Effect": -0.6803}
{"smiles": "Cc1cnn(C2CCCN(C(=O)CCCOc3ccccc3F)C2)c1", "note": "(centres undefined)", "Percent Effect": 143.9}
{"smiles": "O=C(NC[C@H]1OC[C@@H](NC2CCC(F)(F)CC2)[C@@H]1O)Nc1ccccc1", "Percent Effect": -10.14}
{"smiles": "Cc1ccc(-n2nc3n(c2=O)CCN(C(=O)c2ccc(Cl)cc2)C3)cc1", "Percent Effect": 122}
{"smiles": "CNC(=O)[C@@H](CC(C)C)N1CCC[C@H]1C(=O)N(C)Cc1ccccc1.Cl", "Percent Effect": 3.832}
{"smiles": "Cc1ccc(C)c(C(O)CN(C)Cc2nnc3ccccn23)c1", "note": "(centres undefined)", "Percent Effect": -3.237}
{"smiles": "O=C(NCc1cc2n(n1)CCCNC2)c1cn2cc(Cl)ccc2n1", "Percent Effect": -5.425}
{"smiles": "CS(=O)(=O)NCc1ncn2c1CN(C(=O)CC1CCCC1)CCC2", "Percent Effect": -15.27}
{"smiles": "COCCN1CCC(NCc2cc(F)ccc2F)C1", "note": "(centres undefined)", "Percent Effect": 105}
{"smiles": "COCC(C)NC(=O)CCCn1cnc2ccccc2c1=O", "note": "(centres undefined)", "Percent Effect": 133.1}
{"smiles": "CN(C)C(=O)C1CN(Cc2ccsc2)Cc2ccnn2C1.O=C(O)C(F)(F)F", "note": "(centres undefined)", "Percent Effect": -5.507}
{"smiles": "O=S(=O)(Cc1ccc(F)cc1)NCc1ccco1", "Percent Effect": 9.126}
{"smiles": "O=C(CSCCN1CCOCC1)N1CCCCCC1", "Percent Effect": 88.11}
{"smiles": "CC(c1nc(C2CC2)no1)N1CCN(CCn2ccccc2=O)CC1", "note": "(centres undefined)", "Percent Effect": -4.377}
{"smiles": "CCOc1cc(C)nc(N2CCN(C(=O)CC)CC2)n1", "Percent Effect": -2.122}
{"smiles": "O=C(Nc1cc(C(F)(F)F)c[nH]c1=O)N1CCSCC1", "Percent Effect": 108.7}
{"smiles": "CC(=O)N1CCCN(C(=O)NCCc2ccc(Cl)s2)CC1", "Percent Effect": 4.085}
{"smiles": "COc1ccccc1OCCCN1CCNC1=O", "Percent Effect": 93.18}
{"smiles": "CCOc1ccccc1NC(=O)NCc1ccoc1", "Percent Effect": 6.288}
{"smiles": "CNC(=O)c1nc2c(s1)CCN(C(=O)c1cccc(OC)c1)CC2", "Percent Effect": -8.352}
{"smiles": "Cc1noc(C)c1CN1C[C@@H](N(C)Cc2ccco2)[C@H]2OCCC[C@H]21.O=C(O)C(F)(F)F.O=C(O)C(F)(F)F", "Percent Effect": 12.06}
{"smiles": "CCS(=O)(=O)N1Cc2c(Cn3cccc3)nn(C(C)C)c2C1", "Percent Effect": 3.857}
